Assay results published in PubChem BioAssay (NCI).
About 83,000 compounds went through this panel and 20% of them were active in at least one assay; those are over-represented in the sample as a whole.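 Step 1: grow cells in 96-well plates. Step 2: add test compound at a single concentration. Step 3: incubate 48 h. Step 4: record percent growth.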 A number with no mark means an inactive call. Active and inactive are the calls of the source. How the source made its calls: active means growth percent below 10; inactive means the rest.

Columns and labels:
Assay in all cases: NCI-60 one-dose screen, 48 h (100 = growth as untreated, 0 = no growth, -100 = all killed)
Details in all cases: 10 µM unless noted
DU-145 prostate = test system: DU-145 prostate
K-562 leukemia = test system: K-562 leukemia
MALME-3M melanoma = test system: MALME-3M melanoma
MDA-MB-231 breast = test system: MDA-MB-231 breast
RXF 393 renal = test system: RXF 393 renal
SF-268 CNS = test system: SF-268 CNS
SF-295 CNS = test system: SF-295 CNS
SF-539 CNS = test system: SF-539 CNS
M14 melanoma = test system: M14 melanoma
HCT-15 colon = test system: HCT-15 colon
HT29 colon = test system: HT29 colon
SNB-75 CNS = test system: SNB-75 CNS
SNB-19 CNS = test system: SNB-19 CNS
U251 CNS = test system: U251 CNS
PC-3 prostate = test system: PC-3 prostate
SK-MEL-5 melanoma = test system: SK-MEL-5 melanoma
UACC-62 melanoma = test system: UACC-62 melanoma
LOX IMVI melanoma = test system: LOX IMVI melanoma
SK-MEL-28 melanoma = test system: SK-MEL-28 melanoma

Compound	growth (DU-145 prostate)	growth (K-562 leukemia)	growth (MALME-3M melanoma)	growth (MDA-MB-231 breast)	growth (RXF 393 renal)	growth (SF-268 CNS)	growth (SF-295 CNS)	growth (SF-539 CNS)	growth (M14 melanoma)	growth (HCT-15 colon)	growth (HT29 colon)	growth (SNB-75 CNS)	growth (SNB-19 CNS)	growth (U251 CNS)	growth (PC-3 prostate)	growth (SK-MEL-5 melanoma)	growth (UACC-62 melanoma)	growth (LOX IMVI melanoma)	growth (SK-MEL-28 melanoma)
Cc1c(C2=NNC(c3ccc4c(c3)OCO4)C2)[n+]([O-])c2ccccc2[n+]1[O-] (centres undefined)	103%	91.2%	154%	102%	96.4%	114%	105%	96.2%	99.6%	103%	110%	88.9%	103%	110%	96%	97.9%	118%	96.1%	113%
CN(C)C/C=C/C(=O)Nc1cc2c(Nc3ccc(F)c(Cl)c3F)ncnc2cc1OCCOC(F)F	10.4%	5.47% (active)	35.3%	-1.17% (active)	-29.4% (active)	14.4%	33.7%	9.19% (active)	41.5%	9.17% (active)	2.75% (active)	-19.4% (active)	36.6%	27.9%	11%	37.5%	28.9%	15.3%	49.4%
CCOC(=O)c1cc(/C(=N\O)c2cc(OC)c(OC)c(OC)c2)n2c(C)cccc12	50.1%	16.8%	44.8%	48.7%	34.5%	43%	11.3%	15.2%	20.8%	25.7%	9.58% (active)	9.5% (active)	42.5%	26.2%	31.4%	14.5%	27%	37.9%	58.4%
CN(C)c1nc(N)c(N=O)c(N)n1	113%	103%	118%	108%	118%	110%	127%	110%	111%	111%	117%	98.5%	112%	103%	99.4%	110%	103%	99.1%	114%
O=S(=O)(NCCCNc1cc(-c2cn(-c3ccccc3)nc2-c2cccc(O)c2)ccn1)c1cccc2ccccc12	49.7%	1.39% (active)	-1.89% (active)	4.29% (active)	32.1%	39.9%	-19.9% (active)	33.3%	28.2%	1.39% (active)	-9.29% (active)	28.1%	64.2%	35.2%	18.5%	14.2%	34.5%	10.3%	4.71% (active)
O=C(O)c1ccc(-n2cc(CNc3ccc(C(F)(F)F)cc3)c(-c3ccccc3)n2)cc1	95.9%	80.6%	91.3%	102%	99.4%	91.4%	75%	99.9%	89%	84.3%	114%	92.1%	102%	81%	79.7%	91.5%	72.9%	89.2%	95.2%
CC1Cc2c(N(C)C)ncnc2N(C)c2ccc(O)cc21 (centres undefined)	101%	36.5%	89.5%	87.2%	95.2%	87.4%	91.8%	91.3%	73.7%	50.5%	97.8%	72.9%	83.1%	78.9%	72.9%	82.9%	81.2%	86.2%	98.6%
CCC(c1cccc(Br)c1)C(C(=O)O)c1ccc(OC)cc1 (centres undefined)	116%	77.6%	101%	111%	118%	105%	108%	104%	86.5%	83.5%	106%	96%	104%	90.4%	90.2%	94.6%	82.9%	95.8%	95.8%
C=CCc1cc(Cl)cc2c(OC(C)=O)c(C(C)=O)c(-c3ccccc3)nc12	112%	109%	104%	90.7%	130%	109%	114%	110%	104%	108%	112%	85.6%	112%	105%	96%	105%	101%	97.3%	116%
CN(C)C1CCC(NC2=CC(=O)C=CC2=O)CC1 (centres undefined)	107%	111%	115%	109%	118%	99.9%	128%	112%	107%	114%	116%	86.1%	115%	111%	104%	106%	110%	97.9%	113%
COc1cccc2nc(Nc3ccc(NC(=O)c4ccc5ncccc5c4)cc3)ccc12	89.6%	60.1%	70.2%	68.3%	30%	82.8%	6.41% (active)	48.1%	92.6%	51.5%	63.3%	80.8%	90.3%	61.8%	52.3%	80.7%	97.4%	84.6%	73.8%
CC(CCc1ccccc1)NC(=O)c1n[nH]c(=O)c2ccccc12 (centres undefined)	110%	77.3%	116%	101%	144%	112%	107%	98.6%	104%	101%	105%	96.6%	115%	103%	95.7%	98.9%	93.9%	95.4%	118%
Nc1cccc2c1CN(C1CCC(=O)NC1=O)C2=O (centres undefined)	107%	132%	119%	107%	-17.4% (active)	102%	116%	94.7%	101%	105%	101%	88.4%	88.9%	97%	91%	103%	114%	99.8%	111%
O=S(=O)(NCCNc1cc(-c2cn(-c3ccccc3)nc2-c2ccccc2)ccn1)c1ccc(F)cc1	88.3%	54.3%	101%	80.1%	75.1%	83.2%	87.6%	103%	87%	74.2%	88.3%	77.4%	92.5%	72.7%	47.6%	68.9%	89.4%	78.5%	104%
CCOC(=O)/C=C\C(=O)NC(N)=O	106%	94.4%	102%	103%	101%	106%	106%	108%	96.7%	99.9%	104%	99.3%	106%	94%	83.5%	105%	99.3%	91.8%	118%
CCN1C(=O)N[C@H]2[C@@H]3NC(=O)c4ccc(Cl)n4[C@@H]3C[C@]21O	5.1% (active)	3.13% (active)	-1.41% (active)	-3.51% (active)	10.2%	5.4% (active)	0.996% (active)	-33.5% (active)	-21.3% (active)	13.4%	2.91% (active)	-2.5% (active)	-8.44% (active)	-5.63% (active)	9.77% (active)	-28.7% (active)	-20.9% (active)	-6.47% (active)	-6.88% (active)
